# Source: PubChem BioAssay (NCATS)
# A number with no mark means an inactive call. Records with an inconclusive call do not appear. Calls of active or inactive are those of the source. Unless noted, calls follow the shape of the dose curve; as a rule, active = well fitted curve in either direction with a large enough effect (not every such curve was filed as active); inconclusive = small, poorly fitted or top-dose-only effect, or another doubt; inactive = flat fitted curve, though single readings scatter.
# Legend:
# [1] = target: Lysosomal acid glucosylceramidase (Homo sapiens) (UniProt P04062); experiment: Glucocerebrosidase-p2 (AID 348; in the data active = potency below about 10 µM; also: potency is read from the fitted curve at half-maximal effect); details: purified GBA, blue fluorogenic substrate, 40 min
# In short: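 Compounds titrated from 0.6 nM upwards against 0.2 nM enzyme in pH 5.9 citric acid/KH2PO4, taurocholate, tween-20; blue fluorogenic substrate 80 uM, 40 min room temperature, stopped and read Ex 365/Em 440 for AC50.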
# [2] = AP1 Signaling Pathway (AID 357); details: ME-180 (cervical carcinoma) AP-1-bla reporter, EGF-induced, beta-lactamase ratio, 5 h; at 7.69 µM (top of the series) unless noted;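 also: ME-180 reporter cells stimulated with EGF at its EC50 level; % is scaled to controls: 0 for no effect and ±100 for the full control effect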
# In short: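 Modulation of EGF-driven AP-1 transcription was assessed with a beta-lactamase reporter in ME-180 cells. Compound and EC50 EGF were co-incubated 5 hours at 37 °C before 2.5-hour CCF4 loading at room temperature and dual-emission reading.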
# [3] = target: 3',5'-cyclic-AMP phosphodiesterase 4B (Homo sapiens) (UniProt Q07343); experiment: qHTS Assay for Inhibitors of PDE-IV (AID 607; active = well fitted activation curve with a large enough effect in the main read-out, with a control signal flat, not every such curve was filed as active; also: % of control where 0% means no effect); details: HEK293 ACTOne CNG channel cells, membrane potential fluorescence; series mostly up to 22.9 µM
# In short: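 Cell-based read-out of cAMP via a modified cyclic nucleotide-gated channel and membrane potential dye (535/590 nm) in HEK293 cells expressing PDE4 endogenously. Compounds tested up to 22.9 uM final; 100 uM RO 20-1724 reference.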
# [4] = NFAT Signaling Pathway (AID 444); details: Jurkat NFAT-bla M1, carbachol, beta-lactamase ratio, 5 h; at 7.69 µM (top of the series) unless noted;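 also: carbachol stimulus at about its EC50 of 1 µM final; % is scaled to controls: 0 for no effect and ±100 for the full control effect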
# In short: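 Jurkat cells carrying an NFAT-driven β-lactamase reporter and co-transfected muscarinic M1 receptor were treated with compound plus carbachol (1 uM final, an EC50 level) for 5 h at 37 °C. CCF4 loading followed for 1 h at RT; 460/530 nm ratio gave %activity.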
# [5] = target: Dual specificity protein kinase CLK4 (Homo sapiens) (UniProt Q9HAZ1); experiment: qHTS Assay for Inhibitors of CDC-like Kinase 4 (ADP-FP Assay) (AID 1795; active = well fitted curve in the direction sought with a large enough effect; an effect the other way counts as inactive or inconclusive; also: nearly all actives have a fitted effect of over 60% in size; also: potency is read from the fitted curve at half-maximal effect); details: Transcreener ADP fluorescence polarization; series mostly up to 50 µM
# In short: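 FP readout: Orange Transcreener ADP2 tracer (4 nM) plus ADP antibody, read after 30 min at room temperature. Kinase step: 6.25 nM Clk4, 100 uM RS peptide, 1 uM ATP, pH 7.5, 1 h.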
# [6] = target: Cytochrome P450 1A2 (Homo sapiens) (UniProt P05177); experiment: p450-cyp1a2 (AID 410; calls by dose curve; also: potency is read from the fitted curve at half-maximal effect;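 as to activity change, negative = inhibition: -100% = full effect of reference inhibitor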); details: recombinant CYP1A2, luciferin-ME demethylation, luminescence; series mostly up to 57 µM
# In short: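 Human CYP1A2 (20nM) demethylated Luciferin-ME at its Km (100uM) in 100mM KPO4. After 10 min compound preincubation, NADPH regeneration ran the reaction 60 min at room temperature. Luciferin was read by luminescence, normalized to 57 uM furafylline.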
# [7] = target: Cytochrome P450 3A4 (Homo sapiens) (UniProt P08684); experiment: qHTS Assay for Inhibitors and Substrates of Cytochrome P450 3A4 (AID 884; active = well fitted curve in the direction sought with a large enough effect; an effect the other way counts as inactive or inconclusive; also: potency is read from the fitted curve at half-maximal effect; nearly all actives have a fitted effect of over 50% in size); details: recombinant CYP3A4, Luciferin-PPXE luminescence; series mostly up to 57.1 µM
# In short: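 20 nM human CYP3A4 with 25 uM Luciferin-PPXE (at KM) in 200 mM KPO4, preincubated 10 min with compound; NADPH regeneration started a 60 min RT reaction. Luciferin detected by luminescence, normalized to 57 uM ketoconazole as full inhibition.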
# [8] = target: Cytochrome P450 3A4 (Homo sapiens) (UniProt P08684); experiment: qHTS Assay for Activators of Cytochrome P450 3A4 (AID 885; active = well fitted curve in the direction sought with a large enough effect; an effect the other way counts as inactive or inconclusive; also: nearly all actives have a fitted effect of over 65% in size); details: recombinant CYP3A4, Luciferin-PPXE luminescence, 60 min; series mostly up to 57.1 µM
# In short: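 Signal was normalized against complete inhibition by 57 uM ketoconazole. The reaction used 20nM CYP3A4 with 25uM Luciferin-PPXE, 10-min compound preincubation and a 60-min NADPH-supported step at RT.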
# [9] = target: Cytochrome P450 2C19 (Homo sapiens) (UniProt P33261); experiment: qHTS Assay for Inhibitors and Substrates of Cytochrome P450 2C19 (AID 899; active = well fitted curve in the direction sought with a large enough effect; an effect the other way counts as inactive or inconclusive; also: potency is read from the fitted curve at half-maximal effect; nearly all actives have a fitted effect of over 60% in size); details: recombinant CYP2C19, luciferin-H EGE luminescence; series mostly up to 57.1 µM
# In short: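 NADPH-dependent conversion of Luciferin-H EGE (10uM, at KM) by 5nM enzyme in 50mM KPO4, 60 min at 37C following 10 min compound preincubation. Stopped with luciferin detection buffer; luminescence read after 20 min.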
# [10] = target: Cytochrome P450 2C9 (Homo sapiens) (UniProt P11712); experiment: qHTS for inhibitors of CYP2C9 against the NCATS DSHEA and TCM libraries (AID 1919973; active = well fitted curve in the direction sought with a large enough effect; an effect the other way counts as inactive or inconclusive;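 also: luminogenic pro-luciferin CYP2C9 substrate turned into luciferin with NADPH regeneration; % is scaled to controls: 0 for no effect and ±100 for the full control effect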); details: recombinant CYP2C9 enzyme activity, luminescence; series mostly up to 34.1 µM
# In short: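 Luminescent P450-Glo readout. Enzyme plus pro-luciferin substrate in manufacturer buffer (typically 100 mM KPO4); 15 min RT preincubation; 1x NADPH regenerating system, 30-45 min RT in the dark; detection reagent 30 min.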
# [11] = target: Cytochrome P450 1A2 (Homo sapiens) (UniProt P05177); experiment: qHTS for inhibitors of CYPIA2 against the NCATS DSHEA and TCM libraries (AID 1919976; active = well fitted curve in the direction sought with a large enough effect; an effect the other way counts as inactive or inconclusive;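 also: light from luciferin formed by CYP1A2 from a pro-luciferin substrate; % is scaled to controls: 0 for no effect and ±100 for the full control effect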); details: recombinant CYP1A2 enzyme activity, luminescence; series mostly up to 37 µM
# In short: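 Human CYP1A2 with its pro-luciferin substrate in supplier buffer (typically 100 mM KPO4) was pre-incubated with compounds 15 min at RT. Reaction was started with 1x NADPH regeneration solution and run 30-45 min at RT in the dark, then luminescence was read after P450-Glo detection reagent (30 min RT).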
# Chain of Cytochrome P450 1A2 (Homo sapiens) (P05177 whole entry, looked up): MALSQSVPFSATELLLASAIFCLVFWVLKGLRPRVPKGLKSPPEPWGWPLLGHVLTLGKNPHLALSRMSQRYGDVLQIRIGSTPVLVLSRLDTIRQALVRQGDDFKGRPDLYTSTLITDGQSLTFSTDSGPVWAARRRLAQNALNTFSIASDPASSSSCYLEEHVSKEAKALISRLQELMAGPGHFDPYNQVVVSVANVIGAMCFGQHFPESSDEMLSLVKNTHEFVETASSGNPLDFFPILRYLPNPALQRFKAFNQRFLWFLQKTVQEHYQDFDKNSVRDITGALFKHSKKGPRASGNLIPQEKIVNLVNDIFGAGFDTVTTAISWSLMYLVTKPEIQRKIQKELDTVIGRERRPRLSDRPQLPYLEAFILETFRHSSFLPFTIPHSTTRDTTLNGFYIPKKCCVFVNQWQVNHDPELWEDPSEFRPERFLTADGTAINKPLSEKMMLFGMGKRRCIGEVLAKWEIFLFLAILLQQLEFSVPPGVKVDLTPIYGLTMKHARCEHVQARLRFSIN
# Chain of Dual specificity protein kinase CLK4 (Homo sapiens) (Q9HAZ1 whole entry, looked up): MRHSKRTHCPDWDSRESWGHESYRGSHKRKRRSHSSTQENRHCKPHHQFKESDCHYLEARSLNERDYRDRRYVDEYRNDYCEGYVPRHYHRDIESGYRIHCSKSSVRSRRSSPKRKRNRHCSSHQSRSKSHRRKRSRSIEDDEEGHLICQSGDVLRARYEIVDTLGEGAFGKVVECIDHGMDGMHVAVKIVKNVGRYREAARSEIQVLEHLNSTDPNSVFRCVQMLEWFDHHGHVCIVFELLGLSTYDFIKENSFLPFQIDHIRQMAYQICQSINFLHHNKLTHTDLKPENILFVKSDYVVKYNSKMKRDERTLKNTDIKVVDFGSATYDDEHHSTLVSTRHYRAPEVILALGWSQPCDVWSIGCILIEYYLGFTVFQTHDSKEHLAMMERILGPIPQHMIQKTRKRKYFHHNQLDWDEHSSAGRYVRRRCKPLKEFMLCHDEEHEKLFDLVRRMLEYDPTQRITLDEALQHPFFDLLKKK
# Chain of Cytochrome P450 3A4 (Homo sapiens) (P08684 whole entry, looked up): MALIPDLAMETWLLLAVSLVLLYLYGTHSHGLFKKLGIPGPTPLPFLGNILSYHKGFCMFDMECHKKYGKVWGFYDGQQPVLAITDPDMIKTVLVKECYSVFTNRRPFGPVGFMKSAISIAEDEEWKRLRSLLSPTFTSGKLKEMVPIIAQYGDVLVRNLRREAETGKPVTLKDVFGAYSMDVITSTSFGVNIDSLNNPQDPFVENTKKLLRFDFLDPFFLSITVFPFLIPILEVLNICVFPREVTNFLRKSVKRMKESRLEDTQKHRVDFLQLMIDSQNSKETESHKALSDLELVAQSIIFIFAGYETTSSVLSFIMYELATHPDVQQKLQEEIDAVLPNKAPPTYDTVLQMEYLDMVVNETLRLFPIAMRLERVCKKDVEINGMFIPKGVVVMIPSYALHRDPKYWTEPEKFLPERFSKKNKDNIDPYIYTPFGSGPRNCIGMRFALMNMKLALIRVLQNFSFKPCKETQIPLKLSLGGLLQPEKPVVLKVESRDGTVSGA
# Chain of Cytochrome P450 2C9 (Homo sapiens) (P11712 whole entry, looked up): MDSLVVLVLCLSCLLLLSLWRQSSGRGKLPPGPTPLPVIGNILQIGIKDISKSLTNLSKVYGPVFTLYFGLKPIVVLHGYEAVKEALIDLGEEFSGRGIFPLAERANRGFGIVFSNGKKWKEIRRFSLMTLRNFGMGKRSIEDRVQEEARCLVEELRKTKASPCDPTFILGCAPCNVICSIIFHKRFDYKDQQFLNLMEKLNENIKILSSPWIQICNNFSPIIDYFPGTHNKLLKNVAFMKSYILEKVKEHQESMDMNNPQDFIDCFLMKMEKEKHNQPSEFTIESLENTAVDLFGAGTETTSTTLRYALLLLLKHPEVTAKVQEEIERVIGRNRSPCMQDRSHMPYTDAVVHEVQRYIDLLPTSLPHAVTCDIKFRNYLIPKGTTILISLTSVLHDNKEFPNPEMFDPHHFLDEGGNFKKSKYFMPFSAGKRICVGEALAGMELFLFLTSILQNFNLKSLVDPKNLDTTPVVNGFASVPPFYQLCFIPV
# Chain of Cytochrome P450 2C19 (Homo sapiens) (P33261 whole entry, looked up): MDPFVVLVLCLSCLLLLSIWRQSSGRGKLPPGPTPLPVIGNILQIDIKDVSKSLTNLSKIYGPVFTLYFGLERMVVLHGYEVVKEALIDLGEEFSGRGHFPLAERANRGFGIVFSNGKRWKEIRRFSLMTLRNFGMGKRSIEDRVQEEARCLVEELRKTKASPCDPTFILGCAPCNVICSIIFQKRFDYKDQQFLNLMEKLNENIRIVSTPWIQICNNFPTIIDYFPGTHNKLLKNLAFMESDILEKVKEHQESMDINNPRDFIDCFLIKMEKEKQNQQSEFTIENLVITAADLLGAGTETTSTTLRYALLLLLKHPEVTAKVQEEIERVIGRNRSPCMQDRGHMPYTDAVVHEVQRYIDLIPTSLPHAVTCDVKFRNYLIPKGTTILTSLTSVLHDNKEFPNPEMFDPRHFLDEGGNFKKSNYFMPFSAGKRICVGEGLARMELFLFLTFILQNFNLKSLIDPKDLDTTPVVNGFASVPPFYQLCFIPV
# Chain of 3',5'-cyclic-AMP phosphodiesterase 4B (Homo sapiens) (Q07343 whole entry, looked up): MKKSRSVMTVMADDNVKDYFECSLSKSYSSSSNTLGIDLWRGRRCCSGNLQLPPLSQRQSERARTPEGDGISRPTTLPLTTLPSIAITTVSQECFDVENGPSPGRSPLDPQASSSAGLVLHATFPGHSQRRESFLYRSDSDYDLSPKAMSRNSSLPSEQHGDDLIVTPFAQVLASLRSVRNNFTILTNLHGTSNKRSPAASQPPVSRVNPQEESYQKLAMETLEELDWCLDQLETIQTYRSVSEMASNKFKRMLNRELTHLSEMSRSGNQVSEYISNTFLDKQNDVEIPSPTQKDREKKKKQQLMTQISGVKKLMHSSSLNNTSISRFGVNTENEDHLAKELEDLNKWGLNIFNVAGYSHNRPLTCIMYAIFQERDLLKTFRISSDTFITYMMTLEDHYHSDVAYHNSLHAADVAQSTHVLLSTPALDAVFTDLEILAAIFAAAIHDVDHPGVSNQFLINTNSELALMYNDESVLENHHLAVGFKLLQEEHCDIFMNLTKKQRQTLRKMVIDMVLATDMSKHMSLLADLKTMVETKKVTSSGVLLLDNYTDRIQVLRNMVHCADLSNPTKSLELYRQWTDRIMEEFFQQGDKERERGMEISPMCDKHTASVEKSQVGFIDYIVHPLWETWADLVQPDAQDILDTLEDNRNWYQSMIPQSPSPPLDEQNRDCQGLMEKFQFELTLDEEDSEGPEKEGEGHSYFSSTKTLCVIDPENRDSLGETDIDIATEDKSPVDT
# Chain of Lysosomal acid glucosylceramidase (Homo sapiens) (P04062 whole entry, looked up): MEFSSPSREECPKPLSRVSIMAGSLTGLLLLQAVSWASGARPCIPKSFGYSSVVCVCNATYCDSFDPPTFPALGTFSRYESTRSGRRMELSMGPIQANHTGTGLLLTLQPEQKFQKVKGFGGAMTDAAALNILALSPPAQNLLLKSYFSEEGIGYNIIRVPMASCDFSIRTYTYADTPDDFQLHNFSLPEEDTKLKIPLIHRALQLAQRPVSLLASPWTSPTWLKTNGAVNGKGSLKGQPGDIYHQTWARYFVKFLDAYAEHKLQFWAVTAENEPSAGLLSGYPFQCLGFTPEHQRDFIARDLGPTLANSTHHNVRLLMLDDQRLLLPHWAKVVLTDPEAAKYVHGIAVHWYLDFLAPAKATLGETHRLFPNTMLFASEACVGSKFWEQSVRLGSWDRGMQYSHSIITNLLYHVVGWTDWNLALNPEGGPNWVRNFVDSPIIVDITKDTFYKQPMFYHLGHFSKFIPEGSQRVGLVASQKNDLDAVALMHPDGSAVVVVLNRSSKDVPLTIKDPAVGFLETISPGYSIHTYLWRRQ
smiles,measurement,setting,value
COc1ccc2[nH]cc(CCNc3ncncc3-c3ccc4c(c3)OCO4)c2c1,Potency,[1],> 11.4 µM
same,"activity change, negative = inhibition",[2],-27.8%
same,Potency,[3],inactive
COc1ccccc1CNc1ccnc(-c2cccnc2)n1,"activity change, negative = inhibition",[2],-7.12%
same,"activity change, negative = inhibition",[4],-4.87%
same,Potency,[3],inactive
COc1ccc(Oc2ncc3nc(-c4ccc(F)cc4)c(=O)n(CCC#N)c3n2)cc1,Potency,[1],> 11.4 µM
same,"activity change, negative = inhibition",[2],-16.1%
same,"activity change, negative = inhibition",[4],1.8%
same,Potency,[3],inactive
same,Potency,[5],inactive
COc1cccc(Nc2ncc3ncc(=O)n(Cc4ccc(F)cc4)c3n2)c1,"activity change, negative = inhibition",[2],-28.1%
same,"activity change, negative = inhibition",[4],-8.23%
CCNc1ncc2nc(-c3ccc(OC)cc3)c(=O)n(C)c2n1,Potency,[1],> 11.4 µM
same,"activity change, negative = inhibition",[2],22.4%
same,Potency,[5],inactive
COc1ccccc1CNc1nc(-c2ccoc2)nc2ccccc12,"activity change, negative = inhibition",[2],7.68%
same,"activity change, negative = inhibition",[4],-19.8%
COc1cccc(-c2nc(N(C)C)c3ccccc3n2)c1,"activity change, negative = inhibition",[2],15.5%
same,Potency,[6],0.251 µM (active)
same,"activity change, negative = inhibition",[4],-14.5%
same,Potency,[7],5.01 µM (active)
same,outcome,[8],inactive
same,Potency,[5],11.2 µM (active)
CN(C)c1nc(-c2cccc(C#N)c2)nc2ccccc12,"activity change, negative = inhibition",[2],2.42%
Cc1nc2cnc(N3CCN(C)CC3)nc2n(CCc2ccccc2)c1=O,Potency,[1],> 11.4 µM
same,"activity change, negative = inhibition",[2],0.08%
same,Potency,[6],10 µM (active)
same,"activity change, negative = inhibition",[4],-16.9%
same,outcome,[8],inactive
same,Potency,[9],5.01 µM (active)
COc1ccc2[nH]cc(CCNc3nc(-c4ccccc4OC)nc4ccccc34)c2c1,Potency,[1],> 11.4 µM
same,"activity change, negative = inhibition",[2],23.7%
same,Potency,[6],6.31 µM (active)
same,Potency,[3],inactive
same,Potency,[7],2.51 µM (active)
same,outcome,[8],inactive
same,Potency,[9],5.01 µM (active)
CN(C)c1ccc(-c2nccc(NCc3cccs3)n2)cc1,"activity change, negative = inhibition",[2],-18.4%
same,Potency,[6],0.398 µM (active)
same,outcome,[8],inactive
Cn1cc(-c2nc3cnc(N4CCNCC4)nc3n(C3CC3)c2=O)c2ccccc21,Potency,[1],> 11.4 µM
same,Potency,[6],12.6 µM (active)
same,"activity change, negative = inhibition",[4],28.9%
same,Potency,[3],inactive
same,outcome,[8],inactive
same,Potency,[5],inactive
COc1cccc(-c2ccc3ncnc(N4CCNCC4)c3c2)c1,Potency,[1],> 11.4 µM
same,"activity change, negative = inhibition",[2],1.7%
same,"activity change, negative = inhibition",[4],11.4%
same,outcome,[8],inactive
same,Potency,[9],3.16 µM (active)
same,Potency,[5],1 µM (active)
COCCn1c(=O)c(CCc2ccccc2)nc2cnc(N(C)C)nc21,Potency,[1],> 11.4 µM
same,"activity change, negative = inhibition",[2],-26.9%
same,Potency,[6],1.26 µM (active)
same,"activity change, negative = inhibition",[4],3.37%
same,outcome,[8],inactive
O=c1c(CCc2ccccc2)nc2cnc(Nc3ccccc3)nc2n1C[C@H]1CCCO1,Potency,[1],> 11.4 µM
same,"activity change, negative = inhibition",[2],16.4%
CN1CCN(c2ncc3nc(CCc4ccccc4)c(=O)n(CCc4ccccc4)c3n2)CC1,Potency,[1],> 11.4 µM
same,"activity change, negative = inhibition",[2],-6.08%
same,"activity change, negative = inhibition",[4],-18.1%
same,Potency,[5],inactive
COCCn1c(=O)c(-c2cccs2)nc2cnc(N3CCNCC3)nc21,Potency,[1],> 11.4 µM
same,Potency,[6],3.98 µM (active)
same,Potency,[3],inactive
same,outcome,[8],inactive
same,Potency,[5],inactive
COc1ccc2[nH]cc(CCNc3ncncc3-c3cccc(C#N)c3)c2c1,"activity change, negative = inhibition",[2],-18.6%
same,"activity change, negative = inhibition",[4],-10.2%
same,Potency,[3],inactive
CN(C)C(=O)c1ccc(-c2nc(N3CCOCC3)c3ccccc3n2)cc1,Potency,[1],> 11.4 µM
same,"activity change, negative = inhibition",[2],0.443%
same,"activity change, negative = inhibition",[4],21.6%
same,Potency,[3],inactive
COc1ccc2[nH]cc(CCNc3cc(-c4ccccc4OC)ncn3)c2c1,Potency,[1],> 11.4 µM
same,Potency,[6],1.58 µM (active)
same,"activity change, negative = inhibition",[4],-7.55%
same,Potency,[3],inactive
same,Potency,[7],6.31 µM (active)
same,outcome,[8],inactive
same,Potency,[9],3.16 µM (active)
C[C@@H]1O[C@@H](OC[C@H]2OC(Oc3c(-c4ccc(O)c(O)c4)oc4cc(O)cc(O)c4c3=O)[C@H](O)[C@@H](O)[C@@H]2O)[C@H](O)[C@H](O)[C@H]1O (some centres undefined),Potency,[10],inactive
Cc1ncc(COP(=O)(O)O)c(C)c1O,Potency,[1],> 11.4 µM
same,"activity change, negative = inhibition",[2],9.96%
same,"activity change, negative = inhibition",[6],-20.3% [at 11.4 µM]
same,"activity change, negative = inhibition",[4],-4.14%
same,Potency,[3],inactive
C=C1C[C@]23CC[C@H]4[C@@](C)(CCC[C@@]4(C)C(=O)O)[C@@H]2CC[C@@]1(O[C@@H]1O[C@H](CO)[C@@H](O)[C@H](O)[C@H]1O[C@@H]1O[C@H](CO)[C@@H](O)[C@H](O)[C@H]1O)C3,Potency,[10],inactive
same,Potency,[11],inactive
CC/C=C\C/C=C\C/C=C\C/C=C\CCCCC(=O)O,"activity change, negative = inhibition",[10],-16.1% [at 4.27 µM]
same,"activity change, negative = inhibition",[11],16.4% [at 4.62 µM]
CC(C)=CCCC(C)(OC1OC(COC2OC(CO)C(O)C2O)C(O)C(O)C1O)C1CCC2(C)C1C(O)CC1C3(C)CCC(OC4OC(CO)C(O)C(O)C4OC4OC(CO)C(O)C(O)C4O)C(C)(C)C3CCC12C (centres undefined),Potency,[10],inactive
